# Experimental data as given in PubChem BioAssay (NCI).
# Compounds without any hit were thinned out: in the full panel of roughly 83,000, 20% have a hit.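 For each line, cells grew in 96-well plates with the test compound present at a single concentration for 48 hours.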 Unmarked numbers belong to inactive results. Active and inactive are the calls of the source. The calls were made as follows: active = growth percent below 10; inactive = the rest.
# Assays:
# Assay in all cases: NCI-60 one-dose screen, 48 h (100 = growth as untreated, 0 = no growth, -100 = all killed)
# HCT-15 colon = settings: 10 µM unless noted
# HT29 colon = settings: 10 µM unless noted
# SNB-75 CNS = settings: 10 µM unless noted
# U251 CNS = settings: 10 µM unless noted
# PC-3 prostate = settings: 10 µM unless noted
# UACC-62 melanoma = settings: 10 µM unless noted
# LOX IMVI melanoma = settings: 10 µM unless noted
# SK-MEL-28 melanoma = settings: 10 µM unless noted
# SK-MEL-2 melanoma = settings: 10 µM
# EKVX NSCLC = settings: 10 µM unless noted
# SN12C renal = settings: 10 µM unless noted
# UO-31 renal = settings: 10 µM unless noted
# TK-10 renal = settings: 10 µM unless noted
# ACHN renal = settings: 10 µM unless noted
# CAKI-1 renal = settings: 10 µM unless noted
# CCRF-CEM leukemia = settings: 10 µM unless noted
# MOLT-4 leukemia = settings: 10 µM unless noted
# SK-MEL-5 melanoma = settings: 10 µM unless noted
# A498 renal = settings: 10 µM unless noted
# SNB-19 CNS = settings: 10 µM unless noted
SMILES,growth (HCT-15 colon),growth (HT29 colon),growth (SNB-75 CNS),growth (U251 CNS),growth (PC-3 prostate),growth (UACC-62 melanoma),growth (LOX IMVI melanoma),growth (SK-MEL-28 melanoma),growth (SK-MEL-2 melanoma),growth (EKVX NSCLC),growth (SN12C renal),growth (UO-31 renal),growth (TK-10 renal),growth (ACHN renal),growth (CAKI-1 renal),growth (CCRF-CEM leukemia),growth (MOLT-4 leukemia),growth (SK-MEL-5 melanoma),growth (A498 renal),growth (SNB-19 CNS)
O=C1CC(c2ccc(Cl)cc2)c2ncn(-c3cccc(Cl)c3)c2N1 (centres undefined),27.7%,28.8%,36.2%,36.3%,67.7%,33.9%,47.5%,54.8%,44.8%,73.5%,56.1%,50.5%,95.8%,52.6%,75.3%,60.4%,44.4%,,,
COc1ccc2c(CCc3ccc(Cl)cc3)c3[n+](cc2c1OC)CCc1cc2c(cc1-3)OCO2,111%,43.1%,58%,22.4%,36.4%,30.1%,50.9%,27.6%,36.7%,69.9%,21.9%,91.4%,67.9%,94.6%,99.2%,64.7%,72.6%,18.2%,,
COCCN1CCN(Cc2ccc(-c3n[nH]c4c3C(=O)c3c(NC(=O)NN5CCOCC5)cccc3-4)cc2)CC1,-13.6% (active),-22.3% (active),-37.6% (active),1.69% (active),3.15% (active),-44.9% (active),-77.2% (active),-39.7% (active),,-3.26% (active),7.64% (active),-14.2% (active),-30.9% (active),3.84% (active),-18.3% (active),-15.3% (active),-15% (active),-23.8% (active),-22% (active),
CCc1nc2cc(/C=C/C(=O)NO)ccc2c(=O)n1CCc1ccc(OC)cc1,25.2%,6.61% (active),,16.5%,22.9%,-5.16% (active),-21.8% (active),30%,47.4%,40.8%,24.9%,20.6%,2.16% (active),9.54% (active),13.4%,10.2%,5.41% (active),0.923% (active),-4.17% (active),35.9%
COc1cc2c(Oc3ccc4[nH]c(C)cc4c3F)ncnc2cc1OCCCN1CCCC1,99.4%,83.9%,50.9%,63.2%,103%,103%,85.8%,95.8%,,95.4%,91.9%,45.3%,90.8%,68.2%,58.9%,106%,62.9%,104%,2.51% (active),
CO[C@@H](C(=O)N1Cc2[nH]nc(NC(=O)c3ccc(N4CCN(C)CC4)cc3)c2C1)c1ccccc1,74.2%,-34.7% (active),-85.5% (active),16%,26.5%,30.6%,-89% (active),45.5%,,59.3%,26.8%,50.7%,9.33% (active),41.9%,17.3%,51.5%,31%,-20.5% (active),-37% (active),
CCN1CCN(Cc2ccc(-c3cc4c(N[C@H](C)c5ccccc5)ncnc4[nH]3)cc2)CC1,50.1%,4.82% (active),75.1%,56.8%,41.3%,7.59% (active),13.5%,16.7%,,41.8%,25%,13.5%,2.14% (active),9.72% (active),21.7%,25.4%,37.8%,59.8%,25.4%,
Cn1ccnc1C(=O)/C=C/c1ccc(CC(=O)Nc2ccc(Br)cc2)cc1,5.5% (active),0.238% (active),8.2% (active),5.83% (active),23%,33%,7.81% (active),92.3%,,22.6%,1.07% (active),22.7%,49.5%,40.3%,34.9%,11.9%,2.44% (active),62.9%,73.8%,
CN1CCN(CCOc2cc(OC3CCOCC3)c3c(Nc4c(Cl)ccc5c4OCO5)ncnc3c2)CC1,54.6%,7.45% (active),-17.7% (active),67.3%,71%,99.6%,15.5%,104%,,43.8%,46.1%,17.7%,5.06% (active),12.5%,21.7%,84.3%,56.2%,87.4%,49.4%,
COC(=O)C1=C(C(=O)OC)C23C=C(C)C1C2=C(C)C1(CC1)[C@@](C)(O)C3=O (some centres undefined),6.97% (active),-0.501% (active),-56.5% (active),2.06% (active),11.5%,-45.2% (active),-14.3% (active),-22.5% (active),-54.6% (active),-6% (active),9.49% (active),-28% (active),-6.99% (active),,,66.5%,73.6%,-75.7% (active),-44% (active),
COc1cc(NC2CCC(=O)N2c2ccc(Cl)cc2Cl)cc(OC)c1OC (centres undefined),108%,107%,86.5%,97.7%,95.9%,104%,96.6%,104%,,100%,109%,94.5%,104%,110%,95.7%,90.5%,96.2%,103%,89.2%,
Cc1nc(NC(=O)N2CCC[C@H]2C(N)=O)sc1-c1ccnc(C(C)(C)C(F)(F)F)c1,30.4%,4.8% (active),24.8%,33.4%,43.3%,23.8%,18.8%,49.2%,,41.1%,57.7%,25.1%,13.3%,36.9%,17.8%,35.9%,8.66% (active),61.8%,1.67% (active),
CN1CCN(CCCOc2cccc3nc(Nc4ccc(Cl)c(C(F)(F)F)c4)ccc23)CC1,-49.6% (active),-58.9% (active),-3.73% (active),-22.7% (active),14.6%,-29% (active),-95% (active),-45.2% (active),,44.5%,28.3%,28.6%,-66.5% (active),-69.3% (active),48.9%,-24.7% (active),-57.6% (active),41.5%,30.8%,
Cn1cnc2c(F)c(Nc3ccc(Br)cc3F)c(C(=O)NOCCO)cc21,62%,6.34% (active),86.1%,51.5%,93%,-8.58% (active),29.6%,-3.38% (active),,54%,56.2%,48.8%,50.5%,57.6%,45.9%,73.8%,72.9%,45.5%,,
O=C(NOCCO)c1ccc2cncn2c1Nc1ccc(I)cc1F,66.7%,9.38% (active),81.1%,40.4%,81%,3.07% (active),19.9%,3.91% (active),,54.6%,68.1%,37.2%,57.2%,59.9%,41%,77.1%,85%,47%,-11% (active),
Cc1cc(Nc2cc(N3CCN(C)CC3)nc(/C=C/c3ccccc3)n2)n[nH]1,13.4%,-34.3% (active),-97.1% (active),-29.9% (active),16.5%,-69.9% (active),-92.6% (active),-65.4% (active),,36.1%,11.7%,-53.8% (active),-0.298% (active),0.23% (active),-45.3% (active),13.8%,-5.35% (active),-88.7% (active),-86.7% (active),
O=C1CCC(=O)CC1,102%,102%,88.8%,99.4%,92.7%,99%,101%,112%,,98.8%,90%,86.4%,96.4%,109%,96.5%,98.1%,101%,109%,104%,
